Results: PubChem BioAssay (NCI)
About 79,000 compounds went through this panel and 15% of them were active in at least one assay; those are over-represented in the sample as a whole. Activity calls are given as the source filed them. Rule as the data show it: active = growth inhibition above about 70%; inactive = the rest. Where a SMILES comes first, the peptide text is derived from it. Bridges are numbered along the chain shown (N, C = ends).

What was measured:
[1] = NCI Yeast Anticancer Drug Screen. Data for the rad50 strain (AID 155);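 also: 0% = growth of vehicle-only cultures of the same strain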; settings: S. cerevisiae rad50 strain growth inhibition; at 50.0 µM; active compounds read high
Outline: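 A DNA repair-deficient yeast mutant serves as the test organism; compound-induced growth inhibition is calculated against vehicle-treated cells.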

[2] = NCI Yeast Anticancer Drug Screen. Data for the mec2-1 strain (AID 157); settings: S. cerevisiae mec2-1 strain, at 50.0 µM, active compounds read high
Outline: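 Each compound was tested on mec2-1 yeast, a strain altered in DNA damage repair or cell cycle control. Growth inhibition is reported relative to vehicle.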

[3] = NCI Yeast Anticancer Drug Screen. Data for the sgs1 mgt1 strain (AID 161);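 also: 0% = growth of cultures given vehicle only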; settings: S. cerevisiae sgs1 mgt1 strain, at 50.0 µM, active compounds read high
Outline: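 Mutant yeast exposed to compound; growth scored against vehicle-only wells.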

[4] = NCI Yeast Anticancer Drug Screen. Data for the cln2 rad14 strain (AID 165);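 also: 0% = growth equal to vehicle treated cultures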; settings: S. cerevisiae cln2 rad14 strain, at 50.0 µM, active compounds read high
Outline: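 Test compounds were added to cln2 rad14 yeast cultures; inhibition of growth was then determined by comparison with vehicle treatment.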

[5] = NCI Yeast Anticancer Drug Screen. Data for the bub3 strain (AID 167); settings: S. cerevisiae bub3 mutant strain, at 50.0 µM, active compounds read high
Outline: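 Inhibition values come from growth of compound-treated mutant yeast normalised to vehicle-treated controls.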

[6] = NCI Yeast Anticancer Drug Screen. Data for the mlh1 rad18 strain (AID 175); settings: S. cerevisiae mlh1 rad18 strain growth inhibition; at 50.0 µM; active compounds read high
Outline: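 Inhibition values reflect reduced growth of mutant yeast versus vehicle-treated controls following compound exposure; the mutations affect DNA damage repair.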

Measured: growth inhibition

Cc1ccc(CN2CCOCC2)c(O)c1
inactive: [1] 18.9% | [2] 9.15% | [3] -0.65% | [4] -0.1% | [5] -7.45% | [6] -11.4%

Nc1c2ccccc2nc2nccnc12
inactive: [1] 3.6% | [2] 2.65% | [3] 5.95% | [4] 16.9% | [5] -3% | [6] 30.4%

COc1ccc(CCn2nnc3ccccc3c2=O)cc1OC
inactive: [1] -4.1% | [2] -33.1% | [3] -10.1% | [4] 16.6% | [5] -28.4% | [6] -11.5%

Cc1cn(C2CC(N=[N+]=[N-])C(CO)O2)c(=O)[nH]c1=O (configuration not stated)
inactive: [1] -0.7% | [2] -0.4% | [3] -39.5% | [4] 14.1% | [5] 0.05% | [6] -15.6%

NC(C(=O)O)C(F)(F)C(=O)O (configuration not stated)
inactive: [1] 2.45% | [2] -18.7% | [3] -2.7% | [4] -33.1% | [5] -7.3% | [6] -1.15%

CCNc1ncc2nc(CC(=O)OC)c(=O)n(CC)c2n1
inactive: [1] -10.3% | [2] 1.6% | [3] 4.75% | [4] -75.6% | [5] 10.5% | [6] -4.4%

c1ccc(-c2c[s+]cc(-c3ccccc3)c2)cc1
active: [1] 98.7% | [2] 98.9% | [3] 99.2% | [4] 98.5% | [5] 78.2% | [6] 99.2%

Cc1ccc(-c2cc(C(=O)NN)c(C#N)c(=O)[nH]2)cc1
inactive: [1] 11.4% | [2] 0.55% | [3] -0.85% | [4] 15.1% | [5] -13.2% | [6] 26.1%

CN(C)[C@@H]1C(=O)C(C(=O)NCN2CCN(C(=N)N=C(N)N)CC2)=C(O)[C@@]2(O)C(=O)C3=C(O)c4c(O)cccc4[C@@](C)(O)[C@H]3C[C@@H]12
inactive: [1] -0.05% | [2] 1.65% | [3] -3.2% | [4] 14.2% | [5] 10.7% | [6] -5%

CCN(CC)CCC(=O)c1ccc(OC)cc1
inactive: [1] 7.95% | [2] 16.3% | [3] 2.45% | [4] 23.4% | [5] 7.55% | [6] 8.15%

C=C(C)C(=O)OC1CC2(C)OC2CC(OC(C)=O)/C(C)=C/C2OC(=O)C(=C)C21 (configuration not stated)
inactive: [1] 20.8% | [2] 49.7% | [3] 31.7% | [4] 39.5% | [5] 46.6% | [6] -7.5%

COC(=O)C1CCC(=O)NCCCCC(NC(=O)C(N)CC(=O)O)C(=O)N1 (stereo not drawn) (H-Asp-Lys-Glu-OMe; lactam 2-3; configuration not given here)
inactive: [1] 5.4% | [2] 4% | [3] 11.3% | [4] -1.9% | [5] 15.1% | [6] -27.9%

COc1ccc(N=Nc2c(C)c(C#N)c(=S)n(C3OC(CO)C(O)C(O)C3O)c2-c2ccccc2)cc1 (configuration not stated)
inactive: [1] 0.55% | [2] 2.85% | [3] 20.1% | [4] 10.7% | [5] 11.8% | [6] 23.9%

CC1C(O)CC23COC(=O)C2=CCCC3C1(C)CCC1COC(=O)C1 (configuration not stated)
inactive: [1] -5.05% | [2] -21.9% | [3] 17.9% | [4] 5.85% | [5] -10.4% | [6] 7.45%

CC(=NCCN=C(C)c1ccc(Br)cc1)c1ccc(Br)cc1
inactive: [1] 16.9% | [2] -6.95% | [3] -21.8% | [4] -2% | [5] 2.4% | [6] 1.1%

CN(C(=O)c1cccs1)C(=S)N1CCN(c2ccccn2)CC1
inactive: [1] -84.2% | [2] -57.6% | [3] -2.4% | [4] -11.8% | [5] -7.85% | [6] -29.6%

CCCCCCCCCC1OC(C)C(C)O1 (configuration not stated)
inactive: [1] 24.6% | [2] 7.55% | [3] 16.3% | [4] -19.1% | [5] 1.55% | [6] 29.4%

Clc1cccc(Cl)c1C(Nc1ncccn1)Nc1ncccn1
inactive: [1] 12.2% | [2] 14.8% | [3] 12.1% | [4] -16.4% | [5] 9.6% | [6] 20.4%

C/C=C(/C)C(=O)O[C@H]1C(C)=C[C@]23C(=O)[C@@H](C=C(COC(C)=O)[C@@H](O)[C@]12O)[C@H]1[C@@H](C[C@H]3C)[C@@]1(C)OC(=O)/C(C)=C\C
inactive: [1] 58.7% | [2] 60.4% | [3] 60.6% | [5] 56.8% | [6] 59.2%
active: [4] 76.3%

O=C(O)c1cc(O)c(C(=O)O)cc1O
inactive: [1] -3.2% | [2] -9.15% | [3] -18.6% | [4] -15.2% | [5] -3.25% | [6] 0.3%

OC1CCCC2OC2CC1 (configuration not stated)
inactive: [1] 0.4% | [2] 6.55% | [3] -9.5% | [4] 11.7% | [5] 7.25% | [6] 13.9%

O=C(O)CNc1ccc(C(=O)O)cc1
inactive: [1] -20.9% | [2] -10.1% | [3] -11.3% | [4] 41.1% | [5] -51.7% | [6] -11.7%

COc1ccc(-c2onc3ccc(Cl)cc23)cc1
inactive: [1] -9.1% | [2] 4.1% | [3] 17.4% | [4] -63.5% | [5] 7.35% | [6] 21.4%

N#C/C(=N\NC(=O)c1ccccc1Cl)c1ccccc1Cl
active: [1] 89.5% | [2] 79.3% | [3] 83% | [4] 82.2% | [6] 77.8%
inactive: [5] 67.3%

CNCCS(=O)(=O)O
inactive: [1] 13.9% | [2] -3.05% | [3] 1.7% | [4] -6.3% | [5] 13.6% | [6] 9.25%

COc1cc2oc3cc(OC)c(OC)c(CC=C(C)C)c3c(=O)c2c(O)c1CC=C(C)C
inactive: [1] -1.45% | [2] -30.6% | [3] 0.15% | [4] 5.8% | [5] -30.6% | [6] 21.2%

COc1ccccc1NC(=O)NCCN1CCCC1
inactive: [1] -2.15% | [2] 8.1% | [3] 31.1% | [4] -8.9% | [5] 9.45% | [6] 5.3%

C[P+](Cc1ccc([N+](=O)[O-])cc1)(c1ccccc1)c1ccccc1
inactive: [1] -2.85% | [2] -19.1% | [3] -3.15% | [4] -1.7% | [5] -9.8% | [6] -7.15%

CN1C(=O)CC2(C)c3cc(O)cc(Br)c3N(C)C12 (configuration not stated)
inactive: [1] 6.6% | [2] -10.5% | [3] 8.45% | [4] 10.5% | [5] -6.25% | [6] 17.7%

Cc1c(C#N)c2n(c1C)CC(=O)N2
inactive: [1] 7.85% | [2] 0.45% | [3] 2.8% | [4] -0.85% | [5] -20.4% | [6] -33.9%

CC(C)C1OC2(CCCC2)OCC1(C)C (configuration not stated)
inactive: [1] -10.2% | [2] -19.4% | [3] -10.4% | [4] -21.8% | [5] -4.7% | [6] -1.1%

CCOC1OC(C2COC(=O)O2)C(O)C1O (configuration not stated)
inactive: [1] 15.8% | [2] 10.6% | [3] -3.85% | [4] -71.2% | [5] 7.4% | [6] -3%

O=C(/C=C\c1ccccc1)Nc1c(Cl)cc(Cl)cc1Cl
inactive: [1] 0.65% | [2] 10.5% | [3] 9.05% | [4] -8.75% | [5] 39.5% | [6] 23.3%

C(=C\C(SCc1ccccc1)SCc1ccccc1)/c1ccccc1
inactive: [1] -43% | [2] -60% | [3] -27.8% | [4] 3.55% | [5] -7.2% | [6] -35.6%

C1CSCCCSCCSCCCSC1
inactive: [1] -15.1% | [2] -9.45% | [3] 3.6% | [4] 5.3% | [5] 0.2% | [6] 4.45%

O=C(C1C2C=CC(C2)C1C(=O)N1CCCCC1)N1CCCCC1 (configuration not stated)
inactive: [1] 2.5% | [2] 25.4% | [3] 13.2% | [4] -1.8% | [5] 12.3% | [6] 11.5%

COc1cc([N+](=O)[O-])ccc1NC(=O)c1cccc([N+](=O)[O-])c1C(=O)O
inactive: [1] 5% | [2] 20.6% | [3] 42.8% | [4] -9.5% | [5] -16.8% | [6] 24.6%
